The results in this text go back to PubChem BioAssay AID2130 (The Scripps Research Institute Molecular Screening Center, 2009).

Out of some 320,000 compounds screened, about 1,700 (0.53%) were called active. This excerpt belongs to a sample that is enriched for actives. A number with no mark means an inactive call.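 The calls were made as follows: active = inhibition above the campaign mean of all compounds plus 3 SD (cut at about 26% in these data); inactive = the rest.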

In this experiment the target is Protein phosphatase methylesterase 1 (Homo sapiens) (UniProt Q9Y570). Description: human PME-1 methylesterase blockers – biochemical, fluorescence polarization, FP-Rh probe, HTS, primary screen (AID 2130).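 Also: competitive labeling of PME-1 active site by serine hydrolase directed probe; 0% = PME-1 with DMSO and 100% = wells lacking PME-1 enzyme; inhibitors block probe labeling so polarization falls and inhibition rises.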 The following applies: recombinant PME-1, FP-Rh probe fluorescence polarization; at 5.9 µM; stronger effect = higher value. On the technique in general: Polarisation of emitted light reports the rotation of a fluorescent probe.
Protein phosphatase methylesterase 1 (Homo sapiens), sequence (Q9Y570 whole entry, looked up): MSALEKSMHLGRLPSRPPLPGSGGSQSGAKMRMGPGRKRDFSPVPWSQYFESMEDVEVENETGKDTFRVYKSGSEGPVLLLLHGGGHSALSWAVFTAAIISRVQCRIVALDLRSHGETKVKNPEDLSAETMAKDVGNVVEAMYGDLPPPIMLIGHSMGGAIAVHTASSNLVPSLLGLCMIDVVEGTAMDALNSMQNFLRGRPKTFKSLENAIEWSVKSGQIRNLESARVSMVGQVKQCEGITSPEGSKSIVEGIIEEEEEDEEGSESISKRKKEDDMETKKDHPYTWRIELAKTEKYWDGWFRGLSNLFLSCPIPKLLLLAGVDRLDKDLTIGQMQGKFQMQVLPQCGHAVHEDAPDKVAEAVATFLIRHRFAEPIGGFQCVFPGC
The inhibition is the drop in the measured response relative to a control, in per cent. With `Cc1ccc(NC(=O)N2CCC(c3nc4c(nnn4Cc4c(F)cccc4Cl)c(=O)[nH]3)CC2)cc1`, the inhibition is 4.6%.

Regarding `COc1ccc(C(=O)Nc2ccccc2C(=O)N/N=C/c2ccc(O)c(OC)c2)cc1`, the inhibition was 33.6% (active).

`CCOC(=O)c1ccc(NC(=O)c2cc(=O)[nH]c3ccccc23)cc1`: the inhibition is -7.83%.

With `Cc1cc(C)cc(NC(=S)NCc2ccc(F)cc2)c1`, the inhibition was 7.45%.

For `O=C(NCc1ccc(Cl)cc1)C1CCN(S(=O)(=O)c2cccs2)CC1`, the inhibition was 11.3%.

Take `CCC(=O)c1ccc(OCC(=O)Nc2ccc3nc(C)sc3c2)cc1`: the inhibition is -15.4%.

On to `O=c1[nH]n(-c2ccc([N+](=O)[O-])cc2)c(=O)c2ccccc12`, for which the inhibition was 26.6% (active).

`Oc1ccc(N=Cc2sc3ccccc3c2Cl)cc1`: the inhibition was 14.5%.

`O=c1nc(N2CCOCC2)nc2n1CCO2`: the inhibition is 0.45%.

On to `COc1ccc(NC(C(=O)Nc2cccc(C(C)=O)c2)c2ccccc2)cc1` (stereo not drawn), for which the inhibition is 34.5% (active).

With `O=C(N/N=C/c1cccnc1)c1cc2ccccc2cc1O`, the inhibition is 12.5%.

Consider `CCCN(C(=O)CSc1nnnn1C)c1c(N)n(Cc2ccccc2)c(=O)[nH]c1=O`, for which the inhibition is 0.95%.

As for `COc1ccccc1N1CCN(/N=C/c2ccc(O)cc2O)CC1`, the inhibition was 2.94%.

`CC(=O)Nc1ccc(S(=O)(=O)N2CCC(C(=O)N[C@@H](Cc3ccccc3)C(=O)O)CC2)cc1`: the inhibition is -6.81%.

As for `O=S(=O)(c1cnccc1N1CCN(/N=C/c2ccc(Br)cc2)CC1)N1CCCCC1`, the inhibition is 1.2%.

In the case of `O=C(O)c1ccccc1N=N/C(=N/Nc1cc(S(=O)(=O)O)ccc1O)c1ccccc1`, the inhibition was 13.7%.

With `COc1ccc(N2C(=O)c3ccccc3NC2c2ccc(OC)c(CN3CCOCC3)c2)cc1` (stereo not drawn), the inhibition was -3.55%.

Regarding `CCOC(=O)c1c(N)sc(C(C)=O)c1C`, the inhibition was 3.77%.

On to `O=C(NCCc1c[nH]c2ccccc12)c1cccc(Br)c1`, for which the inhibition is 4.14%.

As for `Cc1ccc(-n2c(SCC(=O)N3CCC(C(=O)O)CC3)nc3ccccc3c2=O)cc1C`, the inhibition is 5.62%.

As to `CCOc1ccc(S(=O)(=O)N(CC(=O)NCC(F)(F)F)Cc2ccco2)cc1`, the inhibition is -1.32%.

For the compound `COC/C=C/C1=CC2=CC(=O)C(C)(OC(=O)CCC(=O)OC)C(=O)C2=CO1` (stereo not drawn), the inhibition was -1.35%.

For `CCc1ccc2nc3sc(C(=O)Nc4nnc(CC)s4)c(N)c3cc2c1`, the inhibition was 65.8% (active).

Regarding `Cc1cccc(C)c1NC(=S)N1CCCCCC1`, the inhibition is -3.93%.

As for `O=C(CCn1nnc2ccccc21)OCC(=O)c1ccc([N+](=O)[O-])cc1`, the inhibition is -1.86%.

As to `COc1cc(NS(=O)(=O)c2ccc(NC(=O)c3ccc([N+](=O)[O-])cc3)cc2)ncn1`, the inhibition was 4.2%.

`CCN1CCN(C(=O)Cn2nc(C)n3c(cc4c(OC)cccc43)c2=O)CC1`: the inhibition is -4.63%.

As to `Cc1cc(C)c(C2C3=C(Nc4c2c(C)nn4-c2ccccn2)c2ccccc2C3=O)c(C)c1` (stereo not drawn), the inhibition was -4.18%.

Turning to `COc1ccc(NS(=O)(=O)c2cc(NC(=O)CC(=O)c3ccc([N+](=O)[O-])cc3)ccc2C)cc1`, the inhibition is 27% (active).

For `Nc1nonc1-n1nnc(C(=O)N/N=C/c2c[nH]c3ccccc23)c1-c1ccccc1`, the inhibition is 34.1% (active).

Turning to `Cc1ccccc1CCN(CC(=O)NC1CCCCC1)C(=O)c1csnn1`, the inhibition is 3.53%.

Consider `O=c1c2ccccc2nc(N/N=C/c2ccccc2)n1O`, for which the inhibition was -3.42%.

For the compound `COc1cccc(N2C(=O)CC(N3CCc4ccccc4C3)C2=O)c1` (stereo not drawn), the inhibition is 1.67%.

With `Cc1ccc(N(C(=O)C(F)(F)F)C(C(=O)NC2CCCCC2)c2ccncc2)cc1C` (stereo not drawn), the inhibition is 3.24%.

As for `CCOc1cc(/C=N/NC(=O)c2cc(-c3ccccc3)nc3ccccc23)ccc1O`, the inhibition is -7.58%.

Turning to `CC(=O)Nc1cccc(Nc2nc(-c3cccs3)nc3ccccc23)c1`, the inhibition is -31.9%.

Consider `Clc1ccc(Nc2nc(-c3cccs3)cs2)nc1`, for which the inhibition was 14.9%.

For the compound `CC1CCC(CN2CCN=C2N(C)C)CC1` (stereo not drawn), the inhibition was 0.76%.

Regarding `CCCOc1ccc(CN(CCO)CCO)cc1C(=O)OC`, the inhibition was 1.19%.

With `Cc1cccc(-c2nc(Nc3ccc(O)cc3)c3ccccc3n2)c1`, the inhibition is 30.6% (active).

Consider `COc1cccc(N2CCN(CC(=O)Nc3ccnn3C3CCCC3)CC2)c1`, for which the inhibition was 0.47%.

On to `CCN(CC)C(=O)CSC(Nc1cccc(F)c1)=C(C#N)C#N`, for which the inhibition was -5.27%.

For `Cc1ccc(NC(=O)Cc2nnc(SCC(=O)Nc3nncs3)n2C)cc1`, the inhibition was 5.14%.

Take `CCOC(=O)C1Sc2[nH]c(=O)sc2C(c2ccc(Cl)cc2)C1C(=O)OCC` (stereo not drawn): the inhibition was 9.44%.

Take `Cc1cc(C)c(C)c(S(=O)(=O)Nc2ccc(O)cc2)c1C`: the inhibition is 6%.

Consider `COc1cccc(C2Nc3cccc4cccc(c34)N2)c1`, for which the inhibition is 14.7%.

Take `CONC(=O)c1cc(OCC(F)(F)F)ccc1OCC(F)(F)F`: the inhibition is -6.8%.

In the case of `COC(=O)COc1ccc2c(c1C)O/C(=C\c1ccco1)C2=O`, the inhibition was -9.46%.

In the case of `COc1cc(/C=N/Nc2nc3ccccc3s2)ccc1O`, the inhibition is 45.3% (active).

For the compound `COc1ccccc1N1CCN(C(=O)CCS(=O)(=O)c2ccc3c(c2)NC(=O)C(C)S3)CC1` (stereo not drawn), the inhibition is -1.07%.

`CCCCCCC(=O)Nc1nc(C)c(-c2csc(Nc3cc(Cl)ccc3OC)n2)s1`: the inhibition is 13.6%.

In the case of `O=C(NNc1c2ccccc2nc2ccccc12)c1cc2ccccc2cc1O`, the inhibition is 76.5% (active).

Regarding `COCCN(C(=S)Nc1cccc(Cl)c1C)C(C)c1ccco1` (stereo not drawn), the inhibition was -13.2%.

On to `Cc1ccc2nc(SCC(=O)N3CCN(c4ccccc4)CC3)nc(=O)n2c1`, for which the inhibition is 11.8%.

Turning to `CCOC12CC(C)(C)CC(C)(CC3=C1C(=O)CC(C)(C)C3)C2` (stereo not drawn), the inhibition is 2.34%.

Take `CC(C)CCOc1ccc(C(=O)C[N+]2(C)CCOCC2)cc1`: the inhibition is 1.1%.

As for `COc1ccccc1-c1c(C)nn2c(C)c(C(C)=O)cnc12`, the inhibition is -0.93%.

`CCc1nnc(NC(=O)c2sc3nc(C)cc(COC)c3c2N)s1`: the inhibition was -5.69%.
